{"source": "PubChem BioAssay AID620", "about": "(Sanford-Burnham Center for Chemical Genomics, 2007)", "note": "The whole screen tested about 87,000 compounds, of which about 360 (0.41%) were called active. Rule as the data show it: active = cytotoxicity above about 50%; inactive = the rest. Many of the other results were omitted from the sample, so actives are more common in it than they were.", "data": [{"experiment": "cytotoxicity in HT1080 fibrosarcoma cells, cell-based, fluorescence readout (AID 620);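 also: cells exposed to compound overnight then 4 h with Alamar Blue; 0% = vehicle DMSO and 100% = killing control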", "details": "HT1080 viability, at 10 µM, stronger effect = higher value", "values": [{"molecule": "Cn1c(=O)c2c(nc(CN3CCN(c4ccccc4)CC3)n2CCN2CCOCC2)n(C)c1=O", "cytotoxicity": "8.9% (inactive)"}, {"molecule": "CCc1c(C)sc(NC(=O)C2CCCO2)c1C#N", "note": "(configuration not stated)", "cytotoxicity": "0.6% (inactive)"}, {"molecule": "CC1=CC(C)(C)N(S(=O)(=O)c2ccc(C)cc2)c2ccccc21", "cytotoxicity": "64.3% (active)"}, {"molecule": "CCC(C)OC(=O)c1[nH]c2c(c1C)C(=O)CC(c1ccc(N(C)C)cc1)C2", "note": "(configuration not stated)", "cytotoxicity": "-1.9% (inactive)"}, {"molecule": "Nc1ccc(C(=O)n2c3ccccc3c3ccccc32)cc1", "cytotoxicity": "52.6% (active)"}, {"molecule": "COC(=O)N1[C@H](C)C=C[C@]1(Cc1ccccc1)C(=O)O", "cytotoxicity": "90.8% (active)"}, {"molecule": "COc1ccc(Cl)cc1NS(=O)(=O)c1ccc(OC)c(OC)c1", "cytotoxicity": "-2.2% (inactive)"}, {"molecule": "COc1nnc(-c2ccc(C)c(S(=O)(=O)NCCO)c2)c2ccccc12", "cytotoxicity": "12.8% (inactive)"}, {"molecule": "O=C(NCCN1CCN(c2ccccc2F)CC1)C1CC(=O)N(C2CCCC2)C1", "note": "(configuration not stated)", "cytotoxicity": "7% (inactive)"}, {"molecule": "COc1ccc(C(=O)N2CCN(C(=O)c3cc(OC)c(OC)c(OC)c3)CC2)cc1", "cytotoxicity": "-0.7% (inactive)"}, {"molecule": "Cc1cc(N2CCCC2=O)cc(C)c1S(=O)(=O)NCCOc1ccccc1", "cytotoxicity": "0.6% (inactive)"}, {"molecule": "COc1cc(C2CC(=O)c3cnc(N)nc3C2)cc(OC)c1OC", "note": "(configuration not stated)", "cytotoxicity": "0.9% (inactive)"}, {"molecule": "O=C(c1cc(-c2ccccc2)nc2ccccc12)N1CCN(c2ccccn2)CC1", "cytotoxicity": "-0.4% (inactive)"}, {"molecule": "O=c1nc(N2CCOCC2)ccn1Cc1ccc(Br)cc1", "cytotoxicity": "-6.8% (inactive)"}, {"molecule": "COc1ccc(CCNC(=O)CSc2nnnn2-c2ccccc2OC)cc1OC", "cytotoxicity": "1% (inactive)"}, {"molecule": "COc1ccc(OCCSc2nnc3sc4ccccc4n23)cc1", "cytotoxicity": "-2.4% (inactive)"}, {"molecule": "c1ccc(CNc2nc3ccccc3[nH]2)cc1", "cytotoxicity": "4.5% (inactive)"}, {"molecule": "O=C(COC(=O)c1ccccc1)NCc1ccco1", "cytotoxicity": "6.9% (inactive)"}, {"molecule": "CCOC(=O)c1[nH]c(C)c(C(=O)Nc2cc(OC)ccc2OC)c1C", "cytotoxicity": "58% (active)"}, {"molecule": "COc1ccc(OCc2nc3ccccc3[nH]2)cc1", "cytotoxicity": "5.1% (inactive)"}, {"molecule": "COc1cccc(C(=O)Nc2ccc(F)cc2F)c1", "cytotoxicity": "-7.7% (inactive)"}, {"molecule": "O=C(NCc1ccccn1)C1CCCN(Cc2cnn(-c3ccccc3)c2-n2cccc2)C1", "note": "(configuration not stated)", "cytotoxicity": "-8.2% (inactive)"}, {"molecule": "CNC(=O)[C@@]1(Cc2ccccc2)C=C[C@@H](C)N1C(=O)OC", "cytotoxicity": "-24.6% (inactive)"}, {"molecule": "COc1cccc(NC(=O)c2ccccc2-c2nc(-c3ccc(Cl)cc3)no2)c1", "cytotoxicity": "16.9% (inactive)"}, {"molecule": "Cc1cc(NC(=O)COC(=O)c2ccc(NS(=O)(=O)c3ccc(C)c(C)c3)cc2)no1", "cytotoxicity": "-8.8% (inactive)"}, {"molecule": "Cc1ccc(NC(=O)CN2CC(C)SC2=NC2CCCCC2)cc1", "note": "(configuration not stated)", "cytotoxicity": "87% (active)"}, {"molecule": "CCCCN1Cc2cc(C(=O)c3cc(F)ccc3O)cnc2NC1=O", "cytotoxicity": "-2.9% (inactive)"}, {"molecule": "N#CC1=C(N)Oc2cc3ccccc3cc2C1c1cccnc1", "note": "(configuration not stated)", "cytotoxicity": "47.6% (inactive)"}, {"molecule": "CCOC(=O)c1ccc(NC(=O)CC2C(=O)N(c3ccc(F)cc3)C(=O)N2CCC(C)C)cc1", "note": "(configuration not stated)", "cytotoxicity": "4.5% (inactive)"}, {"molecule": "COc1ccc(N(CC(=O)Nc2cc(Cl)ccc2OC)S(=O)(=O)c2c(C)noc2C)cc1", "cytotoxicity": "53.8% (active)"}, {"molecule": "CCN1CCN(C(=O)Cn2ncc3ccsc3c2=O)CC1", "cytotoxicity": "-5.8% (inactive)"}, {"molecule": "CCCCS(=O)(=O)c1sc2nc(C)cc(C)c2c1N", "cytotoxicity": "12.9% (inactive)"}, {"molecule": "c1ccc(-c2nnc3sc(-c4cc5ccccc5o4)nn23)cc1", "cytotoxicity": "-3.1% (inactive)"}, {"molecule": "CCCCCCCCCC(=O)OCC(O)CO", "note": "(configuration not stated)", "cytotoxicity": "-10.7% (inactive)"}, {"molecule": "Cc1ccc2c(c1)c1c3n2CCN(C(=O)Cn2c(-c4ccccc4)noc2=O)C3CCC1", "note": "(configuration not stated)", "cytotoxicity": "4.8% (inactive)"}, {"molecule": "CCSc1nnc(NC(=O)c2cccc(OCc3c(C)noc3C)c2)s1", "cytotoxicity": "-11.1% (inactive)"}, {"molecule": "CCOC(=O)c1c(C)sc2c1N(C(=O)CN(CC)CC)c1cc(Cl)ccc1S2", "cytotoxicity": "6.5% (inactive)"}, {"molecule": "COc1ccc(CNC(=O)CSc2nc(-c3ccccc3)cc(-c3cccs3)c2C#N)cc1", "cytotoxicity": "-13.6% (inactive)"}, {"molecule": "Nc1nc(SCC(=O)Nc2ccccc2Sc2ccc(Cl)cc2)n[nH]1", "cytotoxicity": "74.3% (active)"}, {"molecule": "COC(=O)c1ccc(C)c(NS(=O)(=O)c2ccc3c(c2)OCCO3)c1", "cytotoxicity": "51.6% (active)"}, {"molecule": "CC(=O)N(c1ccc(Cl)cc1)c1c[nH]c2ccccc12", "cytotoxicity": "3.1% (inactive)"}, {"molecule": "CN(C)c1ncc(C2=C(Cl)C(=O)C(N3CCCC3)=C(Cl)C2=O)s1", "cytotoxicity": "16.7% (inactive)"}, {"molecule": "Cc1nc(NC2=NCN(CCN3CCOCC3)CN2)nc2c(C)cccc12", "cytotoxicity": "4.7% (inactive)"}, {"molecule": "Cc1ccc2c(c1)c1c3n2CCN(C(=O)CN2CCN(C)CC2)C3CCC1", "note": "(configuration not stated)", "cytotoxicity": "12.8% (inactive)"}, {"molecule": "CCC(C)(C)NC(=O)CN(C(=O)CCC(=O)Nc1cc(C)ccn1)c1ccc2c(c1)OCO2", "cytotoxicity": "-1.1% (inactive)"}, {"molecule": "COc1ccc(OC)c(Nc2cc(C)nc3ccccc23)c1", "cytotoxicity": "20.6% (inactive)"}, {"molecule": "CC12CCC(C(=O)N3CCCCC3)(CC1=O)C2(C)C", "note": "(configuration not stated)", "cytotoxicity": "-0.3% (inactive)"}, {"molecule": "CN1CC[n+]2c(CN3C(=O)c4ccccc4C3=O)csc21", "cytotoxicity": "15.5% (inactive)"}, {"molecule": "CCOc1ccc(N(CC(=O)Nc2ccc(C)cc2)S(=O)(=O)c2c(C)noc2C)cc1", "cytotoxicity": "3.5% (inactive)"}, {"molecule": "c1ccc(CNCCN2CCNCC2)nc1", "cytotoxicity": "6.5% (inactive)"}, {"molecule": "CCCCOc1ccccc1C1CC(=O)NC2=C1C(=O)CCC2", "note": "(configuration not stated)", "cytotoxicity": "56% (active)"}, {"molecule": "Cc1nnc(N2C(=O)C(O)=C(C(=O)c3ccco3)C2c2ccc(C(C)C)cc2)s1", "note": "(configuration not stated)", "cytotoxicity": "-3.4% (inactive)"}, {"molecule": "O=C(NCc1cccs1)c1noc2c1CCCCC2", "cytotoxicity": "-0.7% (inactive)"}, {"molecule": "Cc1ccc2cc(CN(Cc3ccco3)C(=O)c3cccs3)c(=O)[nH]c2c1", "cytotoxicity": "59.8% (active)"}, {"molecule": "COc1cccc(NC(=O)Nc2ccc3c(c2)N(C)C(=O)CS3)c1", "cytotoxicity": "6% (inactive)"}, {"molecule": "COc1ccc(S(=O)(=O)CCC(=O)NCCc2ccc(C)cc2)cc1", "cytotoxicity": "-7.2% (inactive)"}, {"molecule": "CC(=O)c1c(C)[nH]c(C(=O)N2CCN(c3ccc(F)cc3)CC2)c1C", "cytotoxicity": "-1.4% (inactive)"}, {"molecule": "O=C(CSCCc1ccccn1)Nc1ccccn1", "cytotoxicity": "3.4% (inactive)"}, {"molecule": "COc1ccc(C2=NOC(C(=O)NCc3cccs3)C2)cc1OC", "note": "(configuration not stated)", "cytotoxicity": "59.8% (active)"}, {"molecule": "Cc1ccc(NC(=O)C2(N(CC(C)C)C(=O)Cn3nnnc3N)CCCCC2)cc1", "cytotoxicity": "3% (inactive)"}, {"molecule": "Cc1c(NC(=O)c2ccccc2)c(=O)n(-c2ccccc2)n1C", "cytotoxicity": "-12.6% (inactive)"}, {"molecule": "O=S(=O)(c1ccc(Cl)cc1)N1c2ccccc2Oc2nc3ccccc3nc21", "cytotoxicity": "3.8% (inactive)"}, {"molecule": "COc1cccc(-n2nnnc2SCC(=O)NC2CCCC2)c1", "cytotoxicity": "-4.7% (inactive)"}, {"molecule": "COc1ccc(-n2c(Cc3cccn3C)nnc2SCC(=O)N2CCCc3ccccc32)cc1", "cytotoxicity": "0.6% (inactive)"}, {"molecule": "CCCCOC(=O)Cn1c(=N)n(CCN2CCOCC2)c2ccccc21", "cytotoxicity": "-3.2% (inactive)"}, {"molecule": "CCCC12CN3CC(C)(CN(C1)C3c1ccc3c(c1)OCO3)C2=O", "note": "(configuration not stated)", "cytotoxicity": "-1.1% (inactive)"}, {"molecule": "O=S(=O)(c1ccc2c(c1)nc(COc1ccc(Cl)cc1)n2CC1CCCO1)N1CCOCC1", "note": "(configuration not stated)", "cytotoxicity": "96.6% (active)"}]}]}
